Reference: PubChem BioAssay AID708 (SRMLSC, 2007)
In all, about 65,000 compounds went through this assay and fewer than 10 were called active.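 Rule for the calls: active = at 10 µM dose, initial 340 nm absorbance at least 2 fold that of control wells; inactive = change under 2 fold.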 The list is a sample of the results.

Test: compound light absorbance at 340 nm, profiling panel, artefact control, biochemical, MLSMR library, data from PS, PMK, MK assays (AID 708);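 note: initial absorbance extrapolated from kinetic A340 decline of NADH oxidation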
Details: compound absorbance at 340 nm, fold over control; at 10 µM; active compounds read high

Fold change, inactive:
CCCCCN(C(=O)NC(=O)Nc1ccccc1C)S(C)(=O)=O 1, CCNc1nc(N)nc(Oc2ccc(OCC)nn2)n1 1.07, CCOC(=O)CSc1nncc2ccc(OC)c(OC)c12 1.07, CCN(CC)S(=O)(=O)c1cc(C(=O)Nc2ccccn2)ccc1C 1.09, Cc1c2cnn(-c3ccccc3)c(=O)c2c(C)n1CCCC(=O)N1CCN(C)CC1 1.06, CNC(=O)c1cc2c(ccc3ccccc32)oc1=N 1.04, CSc1ncccc1C(=O)OCC(=O)N1CCOCC1 1.01, COc1ccc(-c2cn3ccsc3n2)cc1 1, CCCn1c(C(O)c2ccc(OCC)cc2)nc2ccccc21 (stereo unspecified) 1.02, O=C(NCc1ccco1)C1CCCN(S(=O)(=O)c2cccc3nonc23)C1 (stereo unspecified) 1.03, CCn1nc(NC(=O)c2ccco2)c2cc3ccc(C)cc3nc21 1.07, Cc1ccc(-n2nc(-c3ccco3)cc2C(=O)NCc2cccnc2)cc1 0.99, COc1ccc(C2CC(c3ccc(C)cc3)Nc3nc(N)nn32)cc1 (stereo unspecified) 1.02, Cc1ccc(C(=O)Nc2nnc(-c3ccncc3)s2)o1 1.33, CN(CCC#N)c1ncnc2scc(-c3ccccc3)c12 1.03, COc1ccc(C2CC(c3ccc(C)cc3)Nc3ncnn32)cc1 (stereo unspecified) 0.99, CSc1nsc(SC)c1NC(=O)OC1CCCCC1 1.03, Cc1ccc(NC2=NC(c3ccccc3)n3c(nc(C)cc3=O)N2)cc1 (stereo unspecified) 1.01, Cc1ccc(C2c3c(oc4ccc(C)cc4c3=O)C(=O)N2CCCN2CCOCC2)cc1 (stereo unspecified) 1.07, Cc1occc1C(=O)Nc1nnc(-c2ccncc2)s1 1.18, CCn1c(SCC(=O)NCc2ccco2)nnc1-c1ccc(N)cc1 1.03, COc1cccc(OCCOc2cccc(/C=N/n3cnnc3)c2)c1 1.05, C=CCn1c(CC(=O)Nc2cccc(OC)c2)nnc1SCC(=O)NC1CCCCC1 1.04, Cc1ccc(NC(=O)CS(=O)CC(=O)N(c2ccccc2)C(C)C(=O)NC2CCCC2)cc1 (stereo unspecified) 0.99, CCCOc1ccccc1-c1nc(SCCC(=O)O)n[nH]1 1, O=c1cccc(-c2ccc(Br)cc2)o1 1.07, CN1C(C)(C)CC(NC(=O)CCC(=O)NC2CC(C)(C)N(C)C(C)(C)C2)CC1(C)C 1.05, Cc1ccc(S(=O)(=O)NCc2csc(C)n2)c(C)c1 0.97, CCOC(=O)c1ccccc1NC(=O)CC1Nc2ccccc2NC1=O (stereo unspecified) 1.07, O=C(CCCOc1ccccc1)Nc1cccc(C(=O)O)c1 1.03, O=P(c1cccs1)(c1cccs1)c1cccs1 1.01, Cc1nnc(SCc2ccc(C(=O)c3ccc(Cl)cc3)o2)n1-c1ccccc1 1.14, c1csc(-c2cn3c(n2)SCC3)c1 1.03, COc1ccc(OCc2cccc(C(=O)N3CCCC3)c2)cc1 0.98, CCCC(=O)C1=C(N(C)c2ccccc2)CC(C)(C)C(C(=O)OC)C1=O (stereo unspecified) 1.04, c1ccc(-c2nnc(SCc3nc4ccccc4[nH]3)o2)cc1 1, CC(=O)c1cccc(NC(=O)N2CCCC2C(=O)NCCC(C)C)c1 (stereo unspecified) 1, Cc1ccccc1S(=O)(=O)Cc1ccc(C(=O)NCCN2CCCCC2C)o1 (stereo unspecified) 0.98, CCOc1ccc(C2C(C(=O)O)c3ccccc3C(=O)N2CCN2CCOCC2)cc1 (stereo unspecified) 1.01, Cc1ccccc1OCCC(=O)Nc1c(C)n(C)n(-c2ccccc2)c1=O 1.04, COc1ccccc1NC1=NC(c2ccc(Cl)cc2)N=C(N)N1 (stereo unspecified) 1.01, CC1CN(C(=O)CN2C(=O)NC(C)(c3ccccc3)C2=O)CC(C)O1 (stereo unspecified) 1.02, CCC(C)Sc1nc(C)nc2c1c(=O)n(C)c(=O)n2C (stereo unspecified) 1.03, CCNc1nc(NCC)nc(N(C)n2cnnc2)n1 1.02, CC(C)c1cc(C(=O)O)on1 0.99, O=C(CCCC(=O)N(CC(=O)NC1CCCC1)Cc1ccccc1Cl)Nc1ccccn1 1.01, O=C(CCN1C(=O)C2C3C=CC(C3)C2C1=O)Nc1ccccc1F (stereo unspecified) 0.99, COc1ccc(OC)c(C(c2nnnn2C(C)(C)C)N2CCc3ccccc3C2)c1 (stereo unspecified) 1.04, O=C(OCC(=O)N1CCN(C(=O)c2ccco2)CC1)c1ccccc1Cc1ccccc1 1, CC(C)CCNC(=O)CCNS(=O)(=O)c1ccc(Cl)cc1 0.97, Cc1cc(/C=N/n2cnnc2)c(C)n1-c1cccc(C(=O)O)c1 1.11, O=C(CNCCO)NC12CC3CC(CC(C3)C1)C2 1.03, CCN(c1ccccc1)S(=O)(=O)c1ccc(N)cc1 1.02, CC(=O)NS(=O)(=O)c1ccccc1 1, CCC(CC)c1nnc(NS(=O)(=O)Cc2ccccc2)s1 1.04, CCOc1cc(S(=O)(=O)NC2CC(C)(C)NC(C)(C)C2)ccc1F 1.05, O=C1CCCC(O)=C1C=NCCc1ccccc1 0.99, O=C(Nc1cc(=O)[nH]c2ncnn12)c1ccccc1Cl 0.98, Cn1c2c(c(=O)n(C)c1=O)C(c1ccc(O)cc1)Nc1ccccc1O2 (stereo unspecified) 1, Cc1occc1C(=O)N1CCCc2ccccc21 1.01, COc1ccc(C2SCCN2S(=O)(=O)c2ccccc2)cc1OC (stereo unspecified) 0.98, Cc1cc(C)cc(N(C(C)C(=O)Nc2c(C)n(C)n(-c3ccccc3)c2=O)S(C)(=O)=O)c1 (stereo unspecified) 1.05, Cn1nnnc1SCC(=O)N1CCN(Cc2ccccc2)CC1 1.01, CC(=O)Nc1cc(C(=O)O)ccc1S(=O)(=O)c1ccc(Cl)cc1 1.03, CCC1CCCCN1CCNS(=O)(=O)c1ccc2c(c1)CCN2C(C)=O (stereo unspecified) 1.03, O=C(CSc1nnc(-c2ccoc2)o1)N1CCOCC1 1.05
